Only some compounds are listed: those with a hit (about 3.2% of all), similar ones and a draw of the others.
sPLA2-III inh – human group III sPLA2 inhibitors, primary screen, biochemical, QFRET, BODIPY PC-A2 liposome substrate; QFRET BODIPY PC-A2 liposome hydrolysis, fluorescence; inhibition, % at 12.2 µM; Group 3 secretory phospholipase A2 (Homo sapiens), Q9NZ20; 370,000 tested, 0.56% active; AID 743126, 2013;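 active = inhibition above mean plus 3 SD of compounds lying within the high and low control bounds, cut at about 19% in these data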;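 also: 0% = median of test compound wells and 100% = no enzyme DMSO wells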
Target sequence (Q9NZ20 whole entry, looked up): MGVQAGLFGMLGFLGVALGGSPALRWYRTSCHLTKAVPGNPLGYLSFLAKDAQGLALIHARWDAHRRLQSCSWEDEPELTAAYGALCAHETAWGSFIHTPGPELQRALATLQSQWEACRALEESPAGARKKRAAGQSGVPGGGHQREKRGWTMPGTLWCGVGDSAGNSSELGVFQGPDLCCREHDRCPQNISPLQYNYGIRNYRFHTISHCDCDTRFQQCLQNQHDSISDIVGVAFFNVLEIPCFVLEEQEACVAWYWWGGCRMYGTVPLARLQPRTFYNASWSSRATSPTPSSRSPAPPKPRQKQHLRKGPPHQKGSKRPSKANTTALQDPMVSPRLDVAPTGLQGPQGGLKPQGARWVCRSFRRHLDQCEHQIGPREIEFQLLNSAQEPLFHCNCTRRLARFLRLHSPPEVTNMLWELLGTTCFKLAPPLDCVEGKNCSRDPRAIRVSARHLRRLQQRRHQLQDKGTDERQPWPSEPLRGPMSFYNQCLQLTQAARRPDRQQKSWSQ
MsrA act – bovine MsrA enzyme activators, primary screen, biochemical, absorbance, HTS | Methionine sulfoxide reductase A (Bos taurus) | purified bovine MsrA, absorbance read-out | activation, % at 10.6 µM | 360,000 tested, 0.3% active | AID 602163, 2012; in the data active = activation above about 7.5%;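 also: 0% = vehicle and 100% = reference activator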
PG9 binder – binders of HIV-1 gp120 antibody PG9, primary screen, biochemical, TR-FRET; AID 624416, 2012; inhibition, % at 6.7 µM; 360,000 tested, 0.43% active; HIV-1 gp120 / PG9 antibody interaction; TR-FRET gp120-PG9 antibody binding; in the data active = inhibition above about 8.5%
rCAG binder – binders of r(CAG) RNA repeats, primary screen, biochemical, fluorescence; inhibition, % at 3 µM; 370,000 tested, 1.3% active; r(CAG) RNA repeat, TO-PRO-1 dye displacement fluorescence;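 active = inhibition above the plate cutoff, the mean of all test compounds on that plate plus 3 SD, cut at about 35% in these data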;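 also: 0% = DMSO alone and 100% = 100 µM mitoxantrone as full dye displacement; higher means more dye released from RNA so lower well fluorescence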
MsrA inh – bovine MsrA enzyme inhibitors, primary screen, biochemical, absorbance, HTS | Methionine sulfoxide reductase A (Bos taurus) | purified bovine MsrA, absorbance read-out | inhibition, % at 15.5 µM | 360,000 tested, 0.75% active | AID 651718, 2012; in the data active = inhibition above about 4.5%;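 also: 0% = vehicle wells with enzyme and 100% = reference inhibitor wells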
sPLA2 confirm – human group III sPLA2 inhibitors, confirmation, biochemical, QFRET, triplicate | inhibition, % at 12.2 µM | shares compounds with sPLA2-III inh | 2,000 tested, 34% active | recombinant hGIII-sPLA2, BODIPY PC-A2 QFRET fluorescence;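 active = mean inhibition across triplicates above the hit cutoff set in the earlier primary screen, cut at about 19% in these data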;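 also: 0% = enzyme with DMSO and 100% = DMSO wells lacking enzyme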
BODIPY interf – 535nm fluorescence optical interference, confirmation, artefact control for HGIII-sPLA2 inhibitor project, biochemical, QFRET. shares compounds with sPLA2-III inh. BODIPY FL product fluorescence interference. inhibition, % at 12.2 µM. 2,000 tested, 8.5% active. AID 743282, 2014;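 active = average inhibition above the solvent-only control mean plus 3 SD, cut at about 6% in these data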;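 also: 0% = DMSO with substrate plus product and 100% = DMSO with substrate alone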
535nm interf DR – 535nm fluorescence optical interference, dose response, artefact control for HGIII-sPLA2 inhibitor project, biochemical, QFRET. BODIPY FL product fluorescence interference, cell-free. IC50, µM. 240 tested, under 10 active. shares compounds with sPLA2-III inh. AID 743455, 2014;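 active = IC50 at or below 10 µM; inactive = IC50 above 10 µM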
Starred values were filed as active, the others as inactive; . = no result shown.

SMILES	sPLA2-III inh	MsrA act	PG9 binder	rCAG binder	MsrA inh	sPLA2 confirm	BODIPY interf	others
CCCCSc1nnc(-c2ccc(C)cc2)c2ccccc12	24.3*	-1.7	0.0	-3.6	0.1	-0.7	-11.3
COC(=O)c1ccc(/C=N/NC(=S)NC(C)C)cc1	12.9	-6.8	1.0	-3.3	4.0	.	.
CCOc1cccc(C2NC(=S)NC(C)=C2C(=O)Nc2ccccc2)c1 (stereo not given)	24.2*	-1.8	-0.2	3.7	0.9	16.3	-1.6
CCCCCN1CCCCC(NC(=O)CSc2ccccc2)C1=O (stereo not given)	1.0	.	.	-2.9	.	.	.
CC(=O)C1(C(=O)NCc2ccccc2)CC(c2ccccc2C(F)(F)F)=NO1 (stereo not given)	-2.9	.	.	5.1	.	.	.
C=CCn1c(-c2csc3c2CCC(C)C3)n[nH]c1=S (stereo not given)	20.8*	-0.7	1.1	5.5	-0.8	19.9*	4.6
CC(=O)Nc1ccc(-c2csc(NNC(=O)c3ccccc3)n2)cc1	32.7*	1.6	2.2	19.3	1.0	21.6*	4.4
C=CCNC(=O)CNS(=O)(=O)c1ccc(F)cc1	20.2*	-2.1	0.9	-2.6	0.3	-0.2	-4.2
CC(/C=C1\SC(=S)N(NC(=O)c2ccc(C)cc2)C1=O)=C\c1ccccc1	.	-10.8	.	.	.	.	.
Cc1ccc(/C=N/Nc2ccc(C(=O)O)cc2)s1	-13.8	-5.8	-16.4	24.0	3.9	.	.
Cc1ccc2c(c1)-n1c(nc3cc(Cl)ccc3c1=O)C(CC(C)C)NC2=O (stereo not given)	5.4	.	0.8	1.3	1.8	.	.
CCC(=O)Nc1c(C(=O)N2CCN(c3ccccn3)CC2)cnn1-c1ccc(C)cc1	22.3*	-2.0	-2.3	-8.6	0.1	-0.7	-8.7
Cn1nccc1C(=O)Nc1sc2c(c1C#N)CCCC2	6.5	-9.6	-4.4	10.8	4.3	.	.
CCCCC(=O)NC(c1ccc(N(C)C)cc1)c1ccc2cccnc2c1O (stereo not given)	38.2*	-9.4	-0.4	-3.1	-0.5	26.2*	-6.8
O=C(Nc1nc(-c2ccccn2)cs1)c1cc2ccccc2o1	30.6*	-3.1	2.0	10.3	2.2	19.3*	-3.5
O=C(NC1CCCCN(Cc2ccc(Cl)cc2)C1=O)c1ccccc1-c1ccc(Cl)c(Cl)c1 (stereo not given)	-3.2	.	.	1.8	.	.	.
Cc1nn(Cc2ccccc2Cl)c2sc(C(=O)Nc3nccs3)cc12	-3.4	-0.9	5.1	6.9	-0.4	.	.
CCn1c(C)cc(/C=C2/SC(=S)NC2=O)c1C	-0.6	-5.9	-2.2	0.5	-0.8	.	.
CN(C)c1nc(-c2ccccn2)nnc1-c1ccccc1	3.1	-1.2	4.9	0.9	1.1	.	.
O=C(CCc1ccccc1)N[C@H]1[C@H](OC(=O)c2ccco2)CCC[C@]12C(=O)N(Cc1ccccc1)c1ccccc12	-7.0	.	.	7.6	.	.	.
C=CCNC(=S)NNc1nc2c(c(=O)[nH]1)C1(CCCCC1)Cc1ccccc1-2	25.3*	-11.9	-0.8	14.9	-0.7	29.3*	2.1	535nm interf DR=>122
Cc1onc(-c2ccccc2Cl)c1C(=O)Nc1ccccc1	14.5	-6.3	-0.8	-2.2	1.5	.	.
COc1ccc(-c2noc(C3CCCN(C(=O)Nc4cc(C)cc(C)c4)C3)n2)cc1 (stereo not given)	-8.3	.	.	1.5	.	.	.
Cc1cccc2nc(Cn3c(=O)n(CCC(=O)NCc4ccco4)c(=O)c4sccc43)cc(=O)n12	-0.8	-2.5	0.3	1.2	0.2	.	.
CCOC(=O)c1cnc(-n2[nH]c(C)c(Cc3ccccc3)c2=O)[nH]c1=O	23.1*	-4.0	-1.8	8.9	2.2	19.8*	-4.9
SMILES	sPLA2-III inh	MsrA act	PG9 binder	rCAG binder	MsrA inh	sPLA2 confirm	BODIPY interf	others
CC(C)(Oc1ccc(Cl)cc1)C(=O)NC1CC1	21.2*	-3.0	0.8	-6.3	0.6	-3.0	-2.1
CCN1CCN(CCCNC(=O)c2cc3c(=O)[nH]c4ccccc4c3s2)CC1	-3.5	-3.5	0.5	2.7	2.0	.	.
Cc1ccc(C(=O)NC(=S)/C=C2\N(C)c3ccccc3C2(C)C)cc1	29.6*	-14.3	-1.4	-2.9	2.7	44.9*	1.6	535nm interf DR=>122
COc1ccc(-n2c(COc3ccccc3)n[nH]c2=S)cc1	21.4*	1.7	-0.3	1.3	1.1	22.8*	2.2
COc1ccc(C=C2NC(=S)NC2=O)cc1	25.1*	1.2	-11.5	1.1	3.5	10.5	-2.6
Clc1ccc(-c2csc(NCC3CCCO3)n2)cc1 (stereo not given)	-3.9	.	-3.8	4.7	-1.6	.	.
CCCCCCN1CCS(=O)(=O)N(Cc2ccc(C)cc2)C(C(=O)OC)C1 (stereo not given)	-2.9	.	.	0.2	.	.	.
CCC(C)[C@H](NC(=O)OC(C)(C)C)C(=O)N[C@@H](Cc1ccccc1)C(=O)OC (stereo not given in full)	6.2	.	.	-1.9	.	.	.
C=CCc1cc(Cl)ccc1OCCCNC(C)C	22.6*	-2.4	0.8	3.6	0.5	-8.8	-26.5
Cc1ccc(/C=N/NC(=O)CSc2nc3ccccc3c(=O)n2-c2ccccc2)s1	19.3*	-2.0	0.3	-0.3	1.1	2.6	1.9
COc1cccc(Nc2nc(C(N)c3ccccc3)cs2)n1 (stereo not given)	23.6*	-2.2	-0.6	8.6	0.6	5.8	-8.9
CCOC(=O)[C@@]12CN(C(=O)OC(C)(C)C)CC=C1N(Cc1ccc(OC)cc1)C(=O)[C@H]2CC(=O)NCCCOC	10.5	.	.	-0.3	.	.	.
C=CCN(CC#CC(=C)C)Cc1ccc(OC)cc1OC	6.7	.	.	0.4	.	.	.
CCCCOc1ccc(CSC(=N)N)cc1Cl	54.2*	5.7	0.4	9.0	-0.6	32.0*	-25.5	535nm interf DR=>122
COc1ccc(C(=O)N/N=C/c2cc3ccccc3[nH]c2=S)cc1	43.7*	-1.6	-2.1	13.4	0.6	35.5*	10.0*
C/C(=N\NC(=O)CSCc1ccc([N+](=O)[O-])cc1)c1ccccc1O	20.9*	-2.5	-0.8	21.9	0.9	13.8	-7.5
